HT1080 IDH1KD tx: HT-1080 IDH1 knockdown cell toxicity (counter line); HT-1080 IDH1 knockdown viability, ATP luminescence, 48 h; Potency, µM (highest dose often 46.1 µM), hits mostly cytotoxic; hit rate 2% among 360,000
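IDH1KD HT-1080 cells, 750/well, RPMI + 5% FBS; compound pinned after 2 h settling; 48 h, 37 °C; CellTiter-Glo luminescence; % activity normalised to DMSO and no-cell wells; curves fitted, classed by r2 and efficacy.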
KB-V1 cytotox: kills drug-selected multidrug resistant KB-V1 cells; KB-V1 MDR cells viability, CellTiter-Glo, 72 h; Potency, µM (doses to about 46.1 µM), actives largely listed as cytotoxic; hit rate 3.4% among 400,000; note: nearly all actives have a fitted effect of over 60% in size
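qHTS viability screen in drug-selected KB-V1 MDR cells: 72 h compound treatment at 37 degrees C, ATP luminescence end point.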
TDP1 cell CPT: DT40-hTDP1 cell growth loss with CPT | chicken DT40 Tdp1-/-;hTDP1 cells + 20 nM CPT, ATP luminescence, 48 h | Potency, µM (series often up to 46.2 µM), hits mostly inhibitors | hit rate 12% among 420,000 | AID 686979; note: nearly all actives have a fitted effect of over 55% in size
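Cell growth measured by CellTiter-Glo luminescence after a minimum 48 h, 37 C compound exposure with 20 nM CPT in Tdp1-knockout DT40 cells stably expressing hTDP1, seeded 400/well; qHTS titration format.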
DT40 TDP1 no CPT: qHTS for Inhibitors of human tyrosyl-DNA phosphodiesterase 1 (TDP1): qHTS in cells in absence of CPT; Potency, µM (highest dose often 46.2 µM), most hits filed as inhibitors; DT40 Tdp1-/- hTDP1 cells, no CPT, ATP luminescence, 48 h; hit rate 15% among 420,000; note: nearly all actives have a fitted effect of over 55% in size
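DT40 Tdp1-/-;hTDP1 cells, no CPT (DMSO vehicle only), 400 cells/well; compounds pin-transferred; ≥48 hr, 37 °C; CellTiter-Glo 30 min RT dark, luminescence read.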
KB-3-1 tox: KB-3-1 parental cell cytotoxicity | KB-3-1 viability, CellTiter-Glo ATP luminescence, 72 h | hit rate 1.4% among 400,000 | Potency, µM (highest dose often 46.1 µM), hits mostly cytotoxic | AID 1347075; note: nearly all actives have a fitted effect of over 60% in size
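Parental KB-3-1 viability, qHTS format: 72 h compound exposure, 37 °C; CellTiter-Glo; media-only wells and DMSO plates as controls; concentration-effect fits on corrected data.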
HT1080NT lethal: kills 2HG-producing HT-1080-NT fibrosarcoma cells. Potency, µM (series often up to 46.1 µM), usual class: cytotoxic. AID 686970. hit rate 1.6% among 360,000. HT-1080-NT fibrosarcoma viability, CellTiter-Glo ATP luminescence, 48 h;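 note: NT is the 2HG producing partner of a matched IDH1 knockdown line; nearly all actives have a fitted effect of over 55% in size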
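Fibrosarcoma NT cells, 750 per well in 5% FBS RPMI, were exposed to compound for 48 hours. Viability: CellTiter-Glo luminescence.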
Large screens that a line does not name were inactive. Hits are enriched below; roughly 19% of the tested compounds scored in any of these assays. Calls come from the whole dose curve; as a rule, active = well fitted curve in the direction sought with a large enough effect; inconclusive = small, poorly fitted or top-dose-only effect, or another doubt; inactive = no such curve, though single readings can be large; an effect the other way counts as inactive or inconclusive.

COc1cc(C2=NOC(C(=O)NC3CCCCC3)C2)cc(OC)c1OC (stereo not given)	KB-V1 cytotox 9.2µM
O=C(COC(=O)c1ccc(O)cc1)Nc1ccc(OC(F)F)cc1	TDP1 cell CPT inconclusive, DT40 TDP1 no CPT 16.4µM
Cn1c(CCCNC(=O)c2ccccc2)nc2ccccc21	none
Cc1ccc(NC(=O)CCSCCC(=O)Nc2ccc(C)c(C)c2)cc1C	none
C/C(=N/NC(=O)c1cc(-c2ccc(Cl)s2)[nH]n1)c1ccco1	DT40 TDP1 no CPT inconclusive, KB-3-1 tox inconclusive
Cc1ccc(S(=O)(=O)N2CCN(c3nc(-c4cccs4)nc4ncccc34)CC2)cc1	TDP1 cell CPT inconclusive, DT40 TDP1 no CPT inconclusive, KB-3-1 tox inconclusive (no result: HT1080 IDH1KD tx, HT1080NT lethal)
CN1C[C@@H]2C(c3ccc(Cl)nc3)C3(c4cccnc4)CC2(C3)[C@H]1c1ccccc1 (stereo not given in full)	none
Cc1[nH]c2ccccc2c1C(=O)COc1ccccc1F	DT40 TDP1 no CPT inconclusive
Cc1ccc(O)c(-c2n[nH]c3c2C(c2ccccc2F)N(Cc2ccco2)C3=O)c1 (stereo not given)	KB-V1 cytotox inconclusive, TDP1 cell CPT inconclusive, DT40 TDP1 no CPT 21µM (no result: HT1080 IDH1KD tx, HT1080NT lethal)
COCC(=O)Nc1cc(C(=O)N2CCC(c3ccccc3)CC2)cc2nc(-c3ccccc3)n(C)c12	TDP1 cell CPT 16.4µM, DT40 TDP1 no CPT inconclusive (no result: HT1080 IDH1KD tx, KB-V1 cytotox, KB-3-1 tox, HT1080NT lethal)
Cc1cccc(S(=O)(=O)c2cn(C)c3cc(N4CCCCCC4)c(F)cc3c2=O)c1	none (no result: HT1080 IDH1KD tx, KB-V1 cytotox, KB-3-1 tox, HT1080NT lethal)
Cc1ccc(Sc2ccc(NC(=O)CCl)cc2)cc1C	KB-V1 cytotox inconclusive, TDP1 cell CPT 23µM, DT40 TDP1 no CPT inconclusive, KB-3-1 tox inconclusive
CN(C)c1ccc(-c2csc(C(O)c3ccc(F)c(F)c3)n2)cc1 (stereo not given)	HT1080 IDH1KD tx inconclusive, TDP1 cell CPT 16.4µM, DT40 TDP1 no CPT 14.6µM, HT1080NT lethal inconclusive
COc1ccc(CCc2ccc3ccccc3n2)cc1	DT40 TDP1 no CPT inconclusive
COc1ccc(C(=O)Nc2ccc3c(c2)C(=O)NC3=O)cc1	KB-V1 cytotox inconclusive, KB-3-1 tox inconclusive
NC(=O)c1ccsc1NC(=O)COc1ccccc1	HT1080 IDH1KD tx inconclusive, KB-V1 cytotox 13µM, TDP1 cell CPT inconclusive
Cc1cc(C)c2nc(N(Cc3cccnc3)C(=O)Cc3ccccc3)sc2c1	TDP1 cell CPT inconclusive, DT40 TDP1 no CPT inconclusive (no result: HT1080 IDH1KD tx, HT1080NT lethal)
CCCCn1nnnc1C(c1ccccc1)N1CCN(C(C)=O)CC1 (stereo not given)	none
CN(Cc1cnn(Cc2ccccc2)c1)C(=O)c1cccc(S(=O)(=O)N2CCOCC2)c1	HT1080 IDH1KD tx inconclusive, TDP1 cell CPT 7.31µM, DT40 TDP1 no CPT 5.8µM, KB-3-1 tox 14.6µM, HT1080NT lethal inconclusive
CCCCN(C)CCNC(=O)c1cc(-c2cccnc2)nc2ccc(S(=O)(=O)N3CCC(C)CC3)cc12	TDP1 cell CPT inconclusive, DT40 TDP1 no CPT 15µM, HT1080NT lethal inconclusive
CC(=O)NCCc1nc2ccccc2n1CCCCOc1ccc(Cl)cc1	TDP1 cell CPT 21µM, DT40 TDP1 no CPT 15µM (no result: HT1080 IDH1KD tx, HT1080NT lethal)
CN(CCCc1cnc[nH]1)C(=S)NCCCN(Cc1ccc(Cl)cc1)c1ccc(Br)cn1	KB-V1 cytotox inconclusive, TDP1 cell CPT inconclusive, DT40 TDP1 no CPT inconclusive (no result: HT1080 IDH1KD tx, HT1080NT lethal)
O=C(O)c1ccccc1C(=O)N1CCN(c2ccccc2)CC1	KB-V1 cytotox inconclusive
Cc1nn(-c2ccccc2)c(C)c1/C=C/C(=O)OCC(=O)N(C)C1CCS(=O)(=O)C1 (stereo not given)	none
Cc1ccc(NS(=O)(=O)c2ccc(N3CCN(c4ccc(O)cc4)CC3)c([N+](=O)[O-])c2)c(C)c1	HT1080 IDH1KD tx inconclusive, KB-V1 cytotox inconclusive, TDP1 cell CPT inconclusive, DT40 TDP1 no CPT 16µM, KB-3-1 tox inconclusive, HT1080NT lethal inconclusive
CC(C)(C)C1CCC(=NNc2nc3ccccc3[nH]2)CC1 (stereo not given)	HT1080 IDH1KD tx inconclusive, DT40 TDP1 no CPT inconclusive
N=NC(=O)c1ccccc1Nc1c(O)[nH]c2ccccc12	HT1080 IDH1KD tx inconclusive, KB-V1 cytotox inconclusive, TDP1 cell CPT 21µM, DT40 TDP1 no CPT inconclusive, HT1080NT lethal inconclusive
CCCc1nc2scc(-c3ccccc3)c2c(=O)n1N	DT40 TDP1 no CPT inconclusive
Cc1ccccc1N=Nc1c(C)[nH]n(-c2ccccc2)c1=O	none
COc1ccccc1-c1nc2cc3ccccc3cc2nc1-c1ccccc1OC	TDP1 cell CPT inconclusive, DT40 TDP1 no CPT inconclusive
Cc1ccc2oc(C(=O)NCC(c3ccc(Cl)cc3)N3CCOCC3)c(C)c2c1 (stereo not given)	TDP1 cell CPT 8.2µM, DT40 TDP1 no CPT 10µM (no result: HT1080 IDH1KD tx, HT1080NT lethal)
Cc1cc(NC(=O)c2ccc(S(=O)(=O)N3CCc4ccccc43)cc2)no1	none
CSc1cccc(NC(=O)Cn2nnc(C(=O)NCCc3ccccc3)c2N)c1	none (no result: HT1080 IDH1KD tx, HT1080NT lethal)
S=C(NCCN1CCOCC1)N/N=C/c1cccs1	TDP1 cell CPT 18µM, DT40 TDP1 no CPT 4.1µM
C=CCN1C=CC(=O)[C@@H](OC(=O)Nc2ccc(Br)cc2)[C@H]1c1ccccc1Br	HT1080 IDH1KD tx inconclusive, KB-V1 cytotox inconclusive, TDP1 cell CPT 23.1µM, DT40 TDP1 no CPT inconclusive, HT1080NT lethal inconclusive
CCN(CC(=O)Nc1ccc(OC)cc1)C(=O)Cc1cccs1	none
CC1(C(=O)NS(=O)(=O)c2ccc(Cl)cc2)CCN1C(=O)c1ccc(C2CCCCC2)cc1 (stereo not given)	none
COc1ccc(CN2C=C3C(=O)C(C)(OC(=O)C4CCCC4)C(=O)C=C3C=C2c2ccsc2)cc1 (stereo not given)	TDP1 cell CPT inconclusive, DT40 TDP1 no CPT 11.6µM
Cc1ccc(C(=O)c2cn(CC(=O)NC3CCCCC3)c3nc(C)ccc3c2=O)cc1	DT40 TDP1 no CPT inconclusive (no result: HT1080 IDH1KD tx, HT1080NT lethal)
Cc1ccnc(NC(=S)NC(=O)/C=C/c2ccco2)c1	HT1080 IDH1KD tx inconclusive, KB-V1 cytotox 8.2µM, TDP1 cell CPT 10µM, DT40 TDP1 no CPT 9.2µM, KB-3-1 tox 10µM, HT1080NT lethal inconclusive
O=C1C(=Cc2cccs2)C(=O)c2ccccc21	none

Bioassay records as filed in PubChem.
